Measured values: the supplement of paper PMC9694430
Where a name gives a salt, the structure may show the parent alone.

Experiments:
Assay in all cases: thermal shift delta Tm vs DMSO control; higher = stronger stabilization (binding)
Settings in all cases: 12.5 µM; protein concentration 2 µM
[1] = tested on: LOC_OS01G57100-cb003
Outline: (§1)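 Thermal shift values come from differential scanning fluorimetry on purified rice kinase domains made in E. coli, with melting temperatures obtained from Boltzmann fits. Samples of 19.5 μl held 2 μM kinase, 100 mM potassium phosphate pH 7.5, 150 mM NaCl, 10% glycerol, 5 × SYPRO Orange and compound in DMSO, and were heated from 25°C to 95°C at 0.05°C/s. Each shift is a triplicate mean relative to the DMSO-only protein sample.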

[2] = tested on: LOC_OS01G60330-cb001
Outline: as §1

[3] = tested on: LOC_OS01G60700-cb002
Outline: as §1

[4] = tested on: LOC_OS01G63280-cb003
Outline: as §1

[5] = tested on: LOC_OS01G67340-cb003
Outline: as §1

[6] = tested on: LOC_OS01G70970-cb002
Outline: as §1

[7] = tested on: LOC_OS02G07810-cb001
Outline: as §1

[8] = tested on: LOC_OS02G08530-cb003
Outline: as §1

[9] = tested on: LOC_OS02G14120-cb001
Outline: as §1

[10] = tested on: LOC_OS02G17970-cb001
Outline: as §1

[11] = tested on: LOC_OS02G45750-cb003
Outline: as §1

[12] = tested on: LOC_OS02G54510-cb004
Outline: as §1

[13] = tested on: LOC_OS03G04050-cb001
Outline: as §1

[14] = tested on: LOC_OS03G12390-cb001
Outline: as §1

[15] = tested on: LOC_OS03G27990-cb004
Outline: as §1

[16] = tested on: LOC_OS03G50450-cb001
Outline: as §1

[17] = tested on: LOC_OS03G50810-cb003
Outline: as §1

[18] = tested on: LOC_OS04G35114-cb001
Outline: as §1

[19] = tested on: T1, LOC_OS04G38480-cb003
T1 sequence (whole entry): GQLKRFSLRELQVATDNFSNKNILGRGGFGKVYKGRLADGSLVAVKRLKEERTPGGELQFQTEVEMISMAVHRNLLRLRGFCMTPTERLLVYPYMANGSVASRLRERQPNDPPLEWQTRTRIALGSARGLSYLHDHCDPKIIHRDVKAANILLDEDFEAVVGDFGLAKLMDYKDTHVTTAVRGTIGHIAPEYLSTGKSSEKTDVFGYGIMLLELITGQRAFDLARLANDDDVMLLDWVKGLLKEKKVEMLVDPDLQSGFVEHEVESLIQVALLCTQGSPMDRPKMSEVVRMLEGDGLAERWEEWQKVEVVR
Outline: as §1

[20] = tested on: T2, LOC_OS04G41100-cb001
T2 sequence (whole entry): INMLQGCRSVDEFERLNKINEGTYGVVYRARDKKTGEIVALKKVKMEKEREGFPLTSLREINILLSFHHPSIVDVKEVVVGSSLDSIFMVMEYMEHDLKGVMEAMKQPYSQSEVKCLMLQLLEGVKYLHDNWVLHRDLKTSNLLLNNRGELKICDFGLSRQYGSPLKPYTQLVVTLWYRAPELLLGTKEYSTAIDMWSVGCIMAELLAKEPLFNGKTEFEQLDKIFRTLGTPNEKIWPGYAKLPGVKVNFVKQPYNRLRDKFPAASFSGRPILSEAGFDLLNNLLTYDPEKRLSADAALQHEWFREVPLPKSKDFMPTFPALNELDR
Outline: as §1
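Further: purified Escherichia coli-expressed rice kinase domain construct.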

| SMILES | thermal shift delta Tm [1] [°C] | thermal shift delta Tm [2] [°C] | thermal shift delta Tm [3] [°C] | thermal shift delta Tm [4] [°C] | thermal shift delta Tm [5] [°C] | thermal shift delta Tm [6] [°C] | thermal shift delta Tm [7] [°C] | thermal shift delta Tm [8] [°C] | thermal shift delta Tm [9] [°C] | thermal shift delta Tm [10] [°C] | thermal shift delta Tm [11] [°C] | thermal shift delta Tm [12] [°C] | thermal shift delta Tm [13] [°C] | thermal shift delta Tm [14] [°C] | thermal shift delta Tm [15] [°C] | thermal shift delta Tm [16] [°C] | thermal shift delta Tm [17] [°C] | thermal shift delta Tm [18] [°C] | thermal shift delta Tm [19] [°C] | thermal shift delta Tm [20] [°C] |
| --- | --- | --- | --- | --- | --- | --- | --- | --- | --- | --- | --- | --- | --- | --- | --- | --- | --- | --- | --- | --- |
| Cc1cn(-c2cc(NC(=O)c3ccc(C)c(Nc4nccc(-c5cnccn5)n4)c3)cc(C(F)(F)F)c2)cn1 [Radotinib] | 1.49 | 1.07 | 1.39 | 0.63 | 0.48 | 0.3 | 1.04 | 0.67 | 1.36 | 1.82 | 0.73 | 1.99 | 0.36 | 0.26 | 0.23 | -0.11 | 0.14 | 0.13 | 1.4 | 0.41 |
| O=C(Nc1cccc(Cl)c1)Nc1ncc(CCNc2ncnc3ccsc23)s1 [SNS-314 Mesylate] | 2.62 | 3.98 | 1.44 | 2.76 | 0.53 | 1.48 | 2.27 | 2.1 | 4.25 | 1.27 | 0.93 | 0.38 | 1.02 | 1.77 | 0.36 | 0.82 | 0.75 | 1.73 | 2.48 | 1.12 |
| c1ccc(-c2[nH]ncc2-c2ccnc3ccccc23)nc1 | 0.37 | -0.07 | 0.62 | -0.05 | 0.51 | -0.04 | 0.95 | 0.29 | 2.26 | 0.56 | 0.48 | 0.4 | 0.67 | 0.41 | 0.25 | 0.76 | 0.28 | 0.25 | 2.34 | 0.99 |
| C[C@@]1(C(=O)Nc2ccc(F)nc2)CCCN1c1nc(Nc2cc(C3CC3)n[nH]2)c2cccn2n1 | 0.92 | -2.64 | 0.85 | 0.6 | -0.49 | 1.02 | 1.05 | 0.71 | 8.77 | 0.26 | -1.4 | 2.49 | 0.25 | 0.55 | 0.21 | -0.6 | 1.17 | 2.02 | 1.6 | 0.62 |
| CC(C)(O)CNc1ncc(-c2ccnc(Nc3ccnc(Cl)c3)n2)c(CC2CC2)n1 | 0.99 | 1.94 | 0.32 | -0.09 | 0.66 | 0.37 | 0.23 | 0.89 | 1.97 | -0.17 | 2.85 | 0.6 | 0.19 | -0.18 | 0.11 | 0.3 | 0.65 | 3.2 | 1.45 | 0.65 |
| Cc1cc(C(=O)Nc2nc3cccc(Cl)c3n2[C@@H]2CCCCN(C(=O)/C=C/CN(C)C)C2)ccn1 [Nazartinib (EGF816, NVS-816)] | 1.05 | 1.72 | 1.17 | 0.35 | 1.06 | 0.93 | 0.98 | 2.18 | 1.69 | 1.28 | 0.42 | 0.81 | 0.51 | 2.23 | 1.56 | 0.64 | 0.51 | 1.87 | 2.14 | 0.6 |
| O=C(NOCC(O)CO)c1cc(Br)c(F)c(F)c1Nc1ccc(I)cc1F (stereo not given) | 2.4 | 2.2 | 1.6 | 1.18 | 0.03 | 0.55 | 2.41 | 1.08 | 1.22 | 2.02 | -0.49 | -0.06 | 0.63 | 0.93 | 0.15 | 0.19 | 0.19 | 0.09 | 1.04 | 3.8 |
| CN1CCN(c2cccc(Nc3nc4c(-c5ccc(S(C)(=O)=O)cc5)cccn4n3)c2)CC1 | 0.76 | 13.8 | 0.45 | 0.49 | 1.35 | 0.37 | 0.59 | 1.34 | 6.3 | 0.48 | 2.02 | 0.36 | 0.44 | 0.47 | 1.72 | 2.95 | 1.65 | 2.23 | 1.42 | 0.46 |
| COc1ccc(CNC(=O)Nc2ncc([N+](=O)[O-])s2)cc1 | 1.87 | 0.81 | 1.38 | 0.15 | 0.55 | 0.54 | 1.25 | 1.46 | -0.24 | 1.43 | 0.37 | -0.05 | 0.67 | 0.15 | 0.48 | 0.41 | 0.22 | 0.93 | 1.93 | 0.59 |
| CNC(=O)c1ccccc1Nc1cc(Nc2ccc(N3CCOCC3)cc2OC)ncc1C(F)(F)F | 2.14 | 0.41 | 1.89 | 0.52 | 3.13 | 10.3 | 0.91 | 3.96 | 9.46 | 2.18 | 5.48 | 0.23 | 0.62 | 7.78 | 3.73 | 0.25 | 1.97 | 6.3 | 3.08 | 0.19 |
| NC(=O)Nc1cc(-c2cccc(F)c2)sc1C(=O)N[C@H]1CCCNC1 | 4.78 | 1.93 | 0.65 | 0.86 | 0.78 | 1.89 | 1.56 | 5.46 | 8.74 | 0.89 | 1.81 | 1.91 | 0.72 | 2.87 | 3.23 | 3.98 | 4.12 | 2.52 | 2.65 | 0.96 |
| O=C(Nc1cnn2ccc(N3CCC[C@@H]3c3cc(F)ccc3F)nc12)N1CC[C@H](O)C1 [Larotrectinib (LOXO-101) sulfate] | 1.19 | 0.93 | 0.28 | -0.24 | 0.23 | 0.22 | 0.18 | 0.6 | 3.12 | 0.72 | 1.75 | 0.37 | 0.11 | -0.11 | 0.01 | 0.17 | 0.5 | 1.91 | 1.2 | 0.27 |
